Measured values taken from the supplement of paper PMC3342239.
Counter-ions that a name gives are not always drawn.

Each compound was assayed on Saccharomyces cerevisiae (assay: fraction of cells in G1 phase (DNA content, flow cytometry); higher = more cells with unreplicated DNA (G1 delay)). Settings: temperature: 30 C; YPD; BY4741 PDR5+ SNQ2+; drug added to: actively dividing cells; 4.33 h.
Description: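 S. cerevisiae cultures in YPD at 30°C were treated with each drug of the Enzo FDA-approved library at 20 µg/ml (final µM given per drug). Cells were fixed after 6–7 h (S1) or 6 h (S2), or after 4.33 h for BY4741 (S3), then stained with SYTOX Green. %G1 is the Dean-Jett-Fox G1 peak area divided by the G1+G2/M peak areas, written as a fraction and averaged over at least two independent experiments. DMSO reference: mean ~0.49; >0.60 is called High G1 and <0.3876 Low G1. Scale: lower means mitotic delay.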

| SMILES | fraction of cells in G1 phase |
| --- | --- |
| C[C@@H]1CC[C@H]2[C@@H](C)C(=O)O[C@@H]3O[C@@]4(C)CC[C@@H]1[C@]32OO4 [Artemisinin] (70.8367 µM) | 0.5 |
| CCCCC(C#N)(Cn1cncn1)c1ccc(Cl)cc1 (stereo unspecified) [Myclobutanil] (69.2563 µM) | 0.536 |
| C#C[C@]1(O)CC[C@H]2[C@@H]3CCC4=CC(=O)CCC4=C3C=C[C@@]21CC [Gestrinone] (64.8457 µM) | 0.423 |
| CC1C=CC=CCCC=CC=CC=CC=CC(OC2OC(C)C(O)C(N)C2O)CC2OC(O)(CC(O)C(O)CCC(O)CC(O)CC(O)CC(=O)OC(C)C(C)C1O)CC(O)C2C(=O)O (stereo unspecified) [Nystatin] (21.5955 µM) | 0.549 |

Same assay, conditions: temperature: 30 C; YPD; JTY2953 pdr5 snq2 (sensitized); drug added to: actively dividing cells; 6 h

| SMILES | fraction of cells in G1 phase |
| --- | --- |
| C[C@@H]1CC[C@H]2[C@@H](C)C(=O)O[C@@H]3O[C@@]4(C)CC[C@@H]1[C@]32OO4 [Artemisinin] (70.8367 µM) | 0.691 |
| CCCCC(C#N)(Cn1cncn1)c1ccc(Cl)cc1 (stereo unspecified) [Myclobutanil] (69.2563 µM) | 0.766 |
| C#C[C@]1(O)CC[C@H]2[C@@H]3CCC4=CC(=O)CCC4=C3C=C[C@@]21CC [Gestrinone] (64.8457 µM) | 0.736 |
| CC1C=CC=CCCC=CC=CC=CC=CC(OC2OC(C)C(O)C(N)C2O)CC2OC(O)(CC(O)C(O)CCC(O)CC(O)CC(O)CC(=O)OC(C)C(C)C1O)CC(O)C2C(=O)O (stereo unspecified) [Nystatin] (21.5955 µM) | 0.699 |
| C[C@]12Cc3c[nH]nc3C[C@@H]1CC[C@@H]1[C@@H]2CC[C@@]2(C)[C@H]1CC[C@]2(C)O [Stanozolol] (60.8824 µM) | 0.497 |
| O=c1[nH]c2ccccc2n1C1CCN(CCCC(c2ccc(F)cc2)c2ccc(F)cc2)CC1 [Pimozide] (43.3313 µM) | 0.344 |

Same assay, conditions: temperature: 30 C; YPD; JTY2953 pdr5 snq2 (sensitized); drug added to: cultures diluted from stationary phase; 6-7 h

| SMILES | fraction of cells in G1 phase |
| --- | --- |
| N[C@@H]1C[C@H]1c1ccccc1.N[C@H]1C[C@@H]1c1ccccc1 [Tranylcypromine] (150.156 µM) | 0.531 |
| C[C@@H]1CC[C@H]2[C@@H](C)C(=O)O[C@@H]3O[C@@]4(C)CC[C@@H]1[C@]32OO4 [Artemisinin] (70.8367 µM) | 0.613 |
| COc1ccc(C(=O)c2c(C)n(CCN3CCOCC3)c3ccccc23)cc1 [Pravadoline] (52.8436 µM) | 0.594 |
| O=C1CCCN1CC#CCN1CCCC1 [Oxotremorine sesquifumarate] (96.9509 µM) | 0.542 |
| NCC1(CC(=O)O)CCCCC1 [Gabapentin] (116.794 µM) | 0.543 |
| CC(NC(C)(C)C)C(=O)c1cccc(Cl)c1 (stereo unspecified) [Amfebutamone] (83.4211 µM) | 0.502 |
| CC(C)C[C@H]1C(=O)N2CCC[C@H]2[C@]2(O)O[C@](NC(=O)[C@@H]3C=C4c5cccc6[nH]c(Br)c(c56)C[C@H]4N(C)C3)(C(C)C)C(=O)N12 [Bromocriptine mesylate] (30.5525 µM) | 0.529 |
| CC(CCc1ccccc1)NC(C)C(O)c1ccc(O)cc1 (stereo unspecified) [Buphenine] (59.5415 µM) | 0.512 |
| Oc1ccc2c3c1O[C@H]1[C@@H](O)CC[C@@]4(O)[C@@H](C2)N(CC2CCC2)CC[C@]314 [Nalbuphine HCl] (55.9513 µM) | 0.469 |
| CCCCC(C#N)(Cn1cncn1)c1ccc(Cl)cc1 (stereo unspecified) [Myclobutanil] (69.2563 µM) | 0.667 |
| C=CCN1CC[C@]23c4c5ccc(O)c4O[C@H]2C(=O)CC[C@@]3(O)[C@H]1C5 [Naloxone HCl] (61.0904 µM) | 0.488 |
| COc1ccc(C(CN(C)C)C2(O)CCCCC2)cc1 (stereo unspecified) [Venlafaxine HCl] (72.0954 µM) | 0.453 |
| C#C[C@]1(O)CC[C@H]2[C@@H]3CCC4=CC(=O)CCC4=C3C=C[C@@]21CC [Gestrinone] (64.8457 µM) | 0.609 |
| CN1C[C@H](C(=O)N[C@]2(C)O[C@@]3(O)[C@@H]4CCCN4C(=O)[C@H](Cc4ccccc4)N3C2=O)C=C2c3cccc4[nH]cc(c34)C[C@H]21 [Ergotamine D-tartrate] (34.3833 µM) | 0.499 |
| CC1C=CC=CCCC=CC=CC=CC=CC(OC2OC(C)C(O)C(N)C2O)CC2OC(O)(CC(O)C(O)CCC(O)CC(O)CC(O)CC(=O)OC(C)C(C)C1O)CC(O)C2C(=O)O (stereo unspecified) [Nystatin] (21.5955 µM) | 0.665 |
| CO[C@]12C[C@@H](COC(=O)c3cncc(Br)c3)CN(C)[C@@H]1Cc1cn(C)c3cccc2c13 [Nicergoline] (41.2884 µM) | 0.481 |

| SMILES | fraction of cells in G1 phase |
| --- | --- |
| N[C@@H](Cc1ccc(N(CCCl)CCCl)cc1)C(=O)O [Melphalan] (65.5294 µM) | 0.45 |
| C=CCN1CC[C@]23CCCC[C@H]2[C@H]1Cc1ccc(O)cc13 [Levallorphan tartrate] (70.5673 µM) | 0.476 |
| CC[C@@H](C(N)=O)N1CCCC1=O [Levetiracetam] (117.5 µM) | 0.529 |
| C#C[C@]1(O)CC[C@H]2[C@@H]3CCC4=CC(=O)CC[C@]4(C)[C@H]3CC[C@@]21C [Ethisterone] (64.009 µM) | 0.462 |
| C[C@]12Cc3c[nH]nc3C[C@@H]1CC[C@@H]1[C@@H]2CC[C@@]2(C)[C@H]1CC[C@]2(C)O [Stanozolol] (60.8824 µM) | 0.801 |
| CCN(C)C(=O)Oc1cccc([C@H](C)N(C)C)c1 [Rivastigmine] (79.8902 µM) | 0.504 |
| CCCC(=O)OCC[N+](C)(C)C [Butyrylcholine Cl] (114.768 µM) | 0.504 |
| CC(C)(C)NCC(O)c1ccccc1Cl (stereo unspecified) [Tulobuterol] (87.8208 µM) | 0.493 |
| CC(=O)O[C@H]1C[C@@H]2CC[C@@H]3[C@H](CCC4(C)[C@H]3C[C@H]([N+]3(C)CCCCC3)[C@@H]4OC(C)=O)C2(C)C[C@@H]1[N+]1(C)CCCCC1 (stereo partly specified) [Pancuronium Br] (34.9114 µM) | 0.487 |
| CC(O)(CS(=O)(=O)c1ccc(F)cc1)C(=O)Nc1ccc(C#N)c(C(F)(F)F)c1 (stereo unspecified) [Bicalutamide] (46.4705 µM) | 0.493 |
| CC[C@H](C)[C@H]1O[C@]2(C=C[C@@H]1C)C[C@@H]1C[C@@H](C/C=C(\C)[C@@H](O[C@H]3C[C@H](OC)[C@@H](O[C@H]4C[C@H](OC)[C@@H](O)[C@H](C)O4)[C@H](C)O3)[C@@H](C)/C=C/C=C3\CO[C@@H]4[C@H](O)C(C)=C[C@@H](C(=O)O1)[C@]34O)O2.CO[C@H]1C[C@H](O[C@H]2[C@H](C)O[C@@H](O[C@@H]3/C(C)=C/C[C@@H]4C[C@@H](C[C@]5(C=C[C@H](C)[C@@H](C(C)C)O5)O4)OC(=O)[C@@H]4C=C(C)[C@@H](O)[C@H]5OC/C(=C\C=C\[C@@H]3C)[C@]54O)C[C@@H]2OC)O[C@@H](C)[C@@H]1O [Abamectin] (22.9069 µM) | 0.516 |
| CNC(=O)Oc1ccc2c(c1)[C@]1(C)CCN(C)[C@@H]1N2C [Physostigmine sulfate] (72.6339 µM) | 0.472 |
| CCCN1C[C@H](CSC)C[C@@H]2c3cccc4[nH]cc(c34)C[C@H]21 [Pergolide mesylate] (63.5937 µM) | 0.489 |
| c1ccc2c(c1)OCC(C1=NCCN1)O2 (stereo unspecified) [Idazoxan] (97.9286 µM) | 0.48 |
| O=c1[nH]c2ccccc2n1C1CCN(CCCC(c2ccc(F)cc2)c2ccc(F)cc2)CC1 [Pimozide] (43.3313 µM) | 0.85 |
